Results published in PubChem BioAssay.
Results filed as inconclusive are left out. Activity calls are given as the source filed them.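 How the source made its calls, unless noted: active means viability at or below 30% in both replicate assays; inconclusive means viability at or below 30% in just one of the two assays; inactive means the rest.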

How the values were obtained:
[1] = Her2 expression decrease, cell viability multiplex – SKBR3 breast tumor cells, AlphaScreen, ATP viability, primary screen (AID 461;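 active means Her2 level under about 52% in both replicate screens, with viability over 70% of control, limit read from the data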;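 on Her2 level: lower value means less Her2 protein in the cells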;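 on viability: percent of carrier control wells set as 100% viability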); settings: SKBR3 Her2 protein level, 18-24 h, measured here: SKBR3 viability, ATP luminescence, at 10 µM
[2] = target: Receptor tyrosine-protein kinase erbB-2 (Homo sapiens) (UniProt P04626); assay: as above; settings: 18-24 h, at 10 µM, stronger effect = lower value
[3] = reduced viability of SK-BR-3 breast cancer cells – cell-based, 24 h, human, pilot screen (AID 572;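 active means viability at or below 10% of carrier control in both of two separate runs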;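 further: compound exposure lasted between 18 and 24 h rather than exactly 24 h; 100% = carrier-treated control wells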); settings: SK-BR-3 viability, CellTiter-Glo luminescence, at 10 µM, stronger effect = lower value
[4] = HUVEC growth inhibition – cell-based, human, primary screen (AID 575); settings: HUVEC proliferation, CellTiter-Glo luminescence, 72 h; at 10 µM; stronger effect = lower value;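 further: 100% = median of untreated cell wells with 0.1% DMSO on each plate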
[5] = H69AR cell proliferation blockers – human, duplicate replicates, primary screen (AID 580;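 active means viability at or under a set limit in both replicates, limit being median viability minus 3 SD, cut at about 48% in these data, passing the limit was not always enough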;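 further: 100% = mean luminescence of untreated wells and 0% = no signal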); settings: H69AR lung tumor cells viability, ATP luminescence, 72 h; at 10 µM; stronger effect = lower value
[6] = MRP1 drug-resistance reversers in H69AR cells – cell-based, doxorubicin co-treatment, pilot screen (AID 601;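 active means viability loss from added drug above about 55%, and viability with drug at most 40%, in both replicates, limit read from the data, passing the limit was not always enough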); settings: CellTiter-Glo, 72 h, at 10 µM; for differential viability (reversal): stronger effect = higher value
[7] = yeast transport mutant growth inhibition pilot in 384-well plates, post-Golgi transport modulator project (AID 636; in the data active means inhibition above about 31%); settings: absorbance 615 nm, about 18 h, stronger effect = higher value
[8] = growth suppression of yeast trafficking mutant, preliminary HTS, modulators of trafficking downstream of Golgi apparatus project, 1536-format plate, OD 615 nm (AID 637; in the data active means inhibition above about 30%); settings: yeast transport mutant growth, absorbance 615 nm, 18 h; stronger effect = higher value
[9] = S. cerevisiae growth inhibition in permissive medium (OD615), pilot counter-assay for S. cerevisiae lifespan shortening project, permissive growth control (AID 705;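 active means growth inhibition above 25% in both replicates, a cutoff set 3 SD above the mean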); settings: OD615, 24 h, at 10 µM, stronger effect = higher value
[10] = S. cerevisiae growth inhibition in restrictive medium, OD615, pilot screen, restrictive growth control, yeast lifespan reduction project (AID 706;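 active means growth inhibition above a set limit, 3 SD over mean compound inhibition, in both replicates, cut at about 43% in these data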;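 further: modified DeaD lifespan yeast strain shifted to restrictive glucose medium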); settings: OD615, 48 h, at 10 µM, stronger effect = higher value
[11] = doxorubicin toxicity protection in MRP-1 cells – H69AR cells, CellTiter-Glo, duplicate, MRP-1 activator project, pilot screen (AID 807;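 active means viability increase at or above a cutoff of the median across tested compounds plus 3 SD, cut at about 8.5% in these data, passing the limit was not always enough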;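 further: compound pretreatment 18-22 h then 72 h combined with doxorubicin; 0% = doxorubicin alone and 100% = vehicle without doxorubicin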); settings: H69AR viability with doxorubicin, CellTiter-Glo luminescence; at 10 µM; stronger effect = higher value
[12] = viability of HCT116 without oncogenic beta-catenin – human colon tumor cells, pilot screen (AID 823;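 active means cell viability at or below a set limit in both duplicate runs, the limit being the all-compound median minus 4 SD, cut at about 23% in these data, passing the limit was not always enough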;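 further: 0% = wells killed by 20 µM Hyamine and 100% = untreated DMSO cell wells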); settings: HCT116 beta-catenin knockout viability, CellTiter-Glo, 60 h; at 10 µM; stronger effect = lower value
[13] = RAM pathway blockade in budding yeast – dse1pr::URA3 reporter, 5-FOA selection, pilot screen (AID 869;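 active means inhibition over a set limit, the all-compound mean plus 3 SD, in both replicate runs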;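 further: 0% = DMSO wells with no growth and 100% = 10 µM 1-NA-PP1 with full growth; RAM network block rescues cells from 5-FOA so hits raise OD615 growth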); settings: S. cerevisiae dse1pr::URA3 5-FOA growth, OD615, 2 d; at 10 µM; stronger effect = higher value; strain carries analog-sensitive mutant Cbk1 kinase
[14] = RAM signaling pathway blockade in yeast – S. cerevisiae, Pdr1DBD-CYC8 efflux-inhibited sensitized strain, primary screen (AID 1298;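 active means RAM network inhibition above 8.4% in each of two replicates, 3 SD over the compound average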;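 further: 0% = DMSO untreated cells without growth and 100% = 10 µM 1-NA-PP1 full growth; higher means more yeast growth rescued from 5-FOA killing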); settings: S. cerevisiae cbk1-as DSE1-URA3 strain, 5-FOA growth OD615, 2 d; at 50 µM; stronger effect = higher value
[15] = viability of PTEN-null HCT116 cells – cell-based, HCT116 clonal line, CellTiter-Glo, pilot screen (AID 824;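 active means viability at or below 27.92% in each of two runs, the all-compound median minus 4 SD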;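 further: 0% = 20 µM Hyamine control and 100% = vehicle cell control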); settings: HCT116 PTEN-deleted viability, 60 h, at 10 µM, stronger effect = lower value
[16] = H69AR cells + 2 uM doxorubicin, measured here: viability with 2 uM doxorubicin, stronger effect = lower value
[17] = H69AR cells, compound alone cytotoxicity

Receptor tyrosine-protein kinase erbB-2 (Homo sapiens), sequence (P04626 whole entry, looked up): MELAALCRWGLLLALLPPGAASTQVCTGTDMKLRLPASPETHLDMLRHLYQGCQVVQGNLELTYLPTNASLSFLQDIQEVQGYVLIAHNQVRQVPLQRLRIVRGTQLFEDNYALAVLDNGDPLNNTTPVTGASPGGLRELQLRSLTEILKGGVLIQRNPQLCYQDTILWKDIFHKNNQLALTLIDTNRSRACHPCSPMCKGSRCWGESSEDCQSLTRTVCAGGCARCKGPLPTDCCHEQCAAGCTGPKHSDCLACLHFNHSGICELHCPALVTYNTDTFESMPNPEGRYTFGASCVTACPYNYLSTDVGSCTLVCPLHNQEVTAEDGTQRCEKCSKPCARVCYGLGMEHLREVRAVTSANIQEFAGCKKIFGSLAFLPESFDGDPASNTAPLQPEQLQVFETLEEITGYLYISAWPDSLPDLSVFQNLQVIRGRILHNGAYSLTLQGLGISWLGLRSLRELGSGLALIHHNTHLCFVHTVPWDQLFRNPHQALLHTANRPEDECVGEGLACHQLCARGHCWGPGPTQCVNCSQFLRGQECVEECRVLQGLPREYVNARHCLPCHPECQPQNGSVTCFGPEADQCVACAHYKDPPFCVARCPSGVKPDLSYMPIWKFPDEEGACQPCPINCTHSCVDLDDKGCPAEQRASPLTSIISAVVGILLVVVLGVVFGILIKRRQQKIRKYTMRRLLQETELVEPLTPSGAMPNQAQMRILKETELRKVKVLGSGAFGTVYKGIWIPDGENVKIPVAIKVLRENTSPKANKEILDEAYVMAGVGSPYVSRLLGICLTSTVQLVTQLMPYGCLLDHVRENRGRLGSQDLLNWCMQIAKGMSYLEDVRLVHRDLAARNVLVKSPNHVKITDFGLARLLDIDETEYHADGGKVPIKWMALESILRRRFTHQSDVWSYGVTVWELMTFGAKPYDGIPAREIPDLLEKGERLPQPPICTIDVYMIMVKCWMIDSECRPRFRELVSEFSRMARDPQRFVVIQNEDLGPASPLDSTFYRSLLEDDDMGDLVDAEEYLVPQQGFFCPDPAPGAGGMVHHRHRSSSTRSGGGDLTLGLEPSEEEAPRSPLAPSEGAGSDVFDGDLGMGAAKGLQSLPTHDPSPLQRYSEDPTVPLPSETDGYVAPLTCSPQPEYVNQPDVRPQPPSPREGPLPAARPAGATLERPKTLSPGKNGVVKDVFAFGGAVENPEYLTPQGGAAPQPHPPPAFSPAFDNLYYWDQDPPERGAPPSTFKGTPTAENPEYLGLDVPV

| SMILES | viability [1] | Her2 level [2] | viability [3] | viability [4] | viability [5] | differential viability (reversal) ([6]; H69AR cells + 2 uM doxorubicin) | viability [6, 16] | viability [6, 17] | inhibition [7] | inhibition [8] | growth inhibition [9] | growth inhibition [10] | viability increase [11] | viability [12] | inhibition [13] | RAM network inhibition [14] | viability [15] |
| --- | --- | --- | --- | --- | --- | --- | --- | --- | --- | --- | --- | --- | --- | --- | --- | --- | --- |
| CCN(CC)CCCN1C(=O)C(O)=C(C(=O)c2ccco2)C1c1ccc(C)o1 (stereo not given) | 102% | 93.5% (inactive) | 102% (inactive) | 102% (inactive) | 85.4% (inactive) | -0.59% (inactive) | 86% | 85.4% | -6.89% (inactive) | 7.94% (inactive) | -11.8% (inactive) | 14.4% (inactive) | -4.15% (inactive) | 97.4% (inactive) | 0.395% (inactive) | 3.48% (inactive) |  |
| Cn1ccnc1SCC(=O)Nc1ccc2ccccc2c1 | 96.5% | 85.5% (inactive) | 96.5% (inactive) | 91.5% (inactive) | 105% (inactive) | 17.8% (inactive) | 86.9% | 105% | -4.38% (inactive) | -4.92% (inactive) | 2.36% (inactive) | 3.36% (inactive) | -2.68% (inactive) | 96.8% (inactive) | 1.69% (inactive) | 3.49% (inactive) |  |
| O=C(CCNS(=O)(=O)c1cccc2nsnc12)Nc1ccc2c(c1)OCCO2 | 90.5% | 96% (inactive) | 90.5% (inactive) | 88.7% (inactive) | 101% (inactive) | 12.9% (inactive) | 88.5% | 101% | -7.95% (inactive) | -1.11% (inactive) | -7.75% (inactive) | -0.065% (inactive) | -3.8% (inactive) |  | 2.37% (inactive) | 4.76% (inactive) | 98.9% (inactive) |
| O=C1CCCC2=C1C(c1cccs1)n1nc(SCc3ccccc3F)nc1N2 (stereo not given) | 85% | 99.5% (inactive) | 85% (inactive) | 65.5% (inactive) | 81.7% (inactive) | 66.1% (active) | 15.6% | 81.7% | -0.27% (inactive) | 10.2% (inactive) | -6.56% (inactive) | -6.42% (inactive) | -5.19% (inactive) |  | 1.23% (inactive) | 3.02% (inactive) | 68.4% (inactive) |
| O=C1NC(=O)C(CC(=O)N(Cc2ccco2)C2(C(=O)NC3CCCC3)CCCCC2)N1 (stereo not given) | 99.5% | 116% (inactive) | 99.5% (inactive) | 106% (inactive) | 92.6% (inactive) | -1.5% (inactive) | 94.1% | 92.6% | -7.95% (inactive) | -6.51% (inactive) | -7.63% (inactive) | -4.51% (inactive) | -3.06% (inactive) |  | 0.975% (inactive) | -0.51% (inactive) | 89% (inactive) |
| CCOCCCNC(=O)C(c1ccccc1)N(Cc1ccc2c(c1)OCO2)C(=O)CNC(C)=O (stereo not given) | 100% | 108% (inactive) | 100% (inactive) | 97.7% (inactive) | 105% (inactive) | 2.97% (inactive) | 102% | 105% | -6.3% (inactive) | 1.59% (inactive) | 3.28% (inactive) | -2.68% (inactive) | -3.36% (inactive) | 98.6% (inactive) | 0.43% (inactive) | 1.52% (inactive) |  |
| CCOc1ccc(-c2nnc3sc(-c4c(OC)cccc4OC)nn23)cc1 | 126% | 84% (inactive) | 126% (inactive) | 86.5% (inactive) | 86.2% (inactive) | 1.34% (inactive) | 84.8% | 86.2% | -5.87% (inactive) | 10.5% (inactive) | -0.61% (inactive) | 8.15% (inactive) | -5.89% (inactive) |  | 2.04% (inactive) | 4.81% (inactive) | 71.3% (inactive) |
| O=C(CSC1=NCCS1)NCc1ccco1 | 84% | 108% (inactive) | 84% (inactive) | 80.6% (inactive) | 90.1% (inactive) | 1.28% (inactive) | 88.8% | 90.1% | -0.54% (inactive) | 26.5% (inactive) | 6.88% (inactive) | 47.7% (active) | -3.56% (inactive) |  | 2.73% (inactive) | 3.89% (inactive) | 100% (inactive) |
| O=C(NC1(C(=O)NC2CCCCC2)CCCCC1)c1ccc2c(c1)OCO2 | 96.5% | 92.5% (inactive) | 96.5% (inactive) | 105% (inactive) | 104% (inactive) | 4.42% (inactive) | 99.2% | 104% | -4.66% (inactive) | -1.27% (inactive) | -0.75% (inactive) | 10.5% (inactive) | 0.41% (inactive) |  | 1% (inactive) | 5.37% (inactive) | 87% (inactive) |
| CCOC(=O)c1cc2c(=O)n3ccccc3nc2n(CCCOC)c1=NC(=O)C(C)(C)C | 91% | 92% (inactive) | 91% (inactive) | 105% (inactive) | 83.7% (inactive) | 23.1% (inactive) | 60.6% | 83.7% | -7.4% (inactive) | -3.17% (inactive) | -11% (inactive) | 7.96% (inactive) | -2.09% (inactive) |  | 2.98% (inactive) | 2.11% (inactive) | 91.4% (inactive) |
| Cc1ccc(N(C(=O)C2CCC(=O)N2)C2(C(=O)NC3CCCCC3)CCCCC2)cc1 (stereo not given) | 110% | 99% (inactive) | 110% (inactive) | 108% (inactive) | 98.4% (inactive) | 3.47% (inactive) | 94.9% | 98.4% | -0.55% (inactive) | -0.79% (inactive) | -9.55% (inactive) | -6.46% (inactive) | -2.37% (inactive) |  | 2.28% (inactive) | 1.79% (inactive) | 92.9% (inactive) |
| O=C(Nc1nncs1)c1ccccc1NS(=O)(=O)c1cccs1 | 99% | 110% (inactive) | 99% (inactive) | 95.3% (inactive) | 90.2% (inactive) | -3.62% (inactive) | 93.8% | 90.2% | -4.86% (inactive) | -11.2% (inactive) | -20.1% (inactive) | -10.1% (inactive) | -1.16% (inactive) | 102% (inactive) | 2.67% (inactive) | 4.37% (inactive) |  |
| CC(C)c1ccc(NC(=O)CCNS(=O)(=O)c2cccc3nonc23)cc1 | 98.5% | 89% (inactive) | 98.5% (inactive) | 84.6% (inactive) | 95.3% (inactive) | 1.35% (inactive) | 93.9% | 95.3% | -8.9% (inactive) | -3.17% (inactive) | -7.97% (inactive) | -5.83% (inactive) | -1.42% (inactive) |  | 0.265% (inactive) | 1.64% (inactive) | 86.3% (inactive) |
| CCOC(=O)CCCOC(=O)c1ccc(S(=O)(=O)N(C)C)cc1 | 95% | 84.5% (inactive) | 95% (inactive) | 88.7% (inactive) | 100% (inactive) | 1.72% (inactive) | 98.7% | 100% | -6.49% (inactive) | 2.79% (inactive) | -13.7% (inactive) | -2.25% (inactive) | -2% (inactive) |  | 1.5% (inactive) | 4.96% (inactive) | 89.6% (inactive) |
| CCOC(=O)c1[nH]c(C)c(C(=O)Nc2ccc(C)cc2C)c1C | 91.5% | 92% (inactive) | 91.5% (inactive) | 54.8% (inactive) | 22.2% (active) | -28.5% (inactive) | 50.7% | 22.2% | -3.72% (inactive) | -3.5% (inactive) | -12.6% (inactive) | -5.29% (inactive) | -6.07% (inactive) |  | 1.79% (inactive) | 0.04% (inactive) | 32.8% (inactive) |
| CCOC(=O)c1cc2c(=O)n3ccccc3nc2n(CCCOC)c1=NC(C)=O | 90% | 94.5% (inactive) | 90% (inactive) | 109% (inactive) | 94.2% (inactive) | 26.5% (inactive) | 67.7% | 94.2% | -5.48% (inactive) | -0.48% (inactive) | -6.91% (inactive) | -0.22% (inactive) | -4.92% (inactive) |  | 1.38% (inactive) | 6.83% (inactive) | 100% (inactive) |
| O=C(CCS(=O)(=O)c1cccc2nsnc12)NCc1ccccc1 | 93.5% | 116% (inactive) | 93.5% (inactive) | 91.2% (inactive) | 106% (inactive) | 17.4% (inactive) | 88.9% | 106% | -3.01% (inactive) | -4.6% (inactive) | -12.7% (inactive) | -4.2% (inactive) | -2.9% (inactive) |  | 1.31% (inactive) | 1.65% (inactive) | 105% (inactive) |
| O=C(c1cnccn1)N(c1ccccc1)C1(C(=O)NC2CCCC2)CCCCC1 | 118% | 106% (inactive) | 118% (inactive) | 96% (inactive) | 99.1% (inactive) | -2.94% (inactive) | 102% | 99.1% | -8.77% (inactive) | -1.75% (inactive) | -9.55% (inactive) | -12.1% (inactive) | -1.49% (inactive) |  | 1.56% (inactive) | 3.39% (inactive) | 96% (inactive) |
| CC(O)CN1C(=O)C(CC(=O)Nc2ccc(Cl)cc2)SC1=Nc1ccccc1 (stereo not given) | 97% | 101% (inactive) | 97% (inactive) | 57% (inactive) | 66.4% (inactive) | -10.2% (inactive) | 76.6% | 66.4% | -6.99% (inactive) | -7.94% (inactive) | -9.07% (inactive) | -7.22% (inactive) | -3.6% (inactive) |  | 2.45% (inactive) | 6.03% (inactive) | 59.2% (inactive) |
| Clc1ss/c(=N\c2ccccn2)c1Cl | 100% | 77% (inactive) | 100% (inactive) | 77.8% (inactive) | 76.6% (inactive) | 4.38% (inactive) | 72.3% | 76.6% | -9.18% (inactive) | 2.06% (inactive) | 3.12% (inactive) | 19.3% (inactive) | -5.42% (inactive) |  | 1.77% (inactive) | 3.89% (inactive) | 96.8% (inactive) |
